Experimental data reported in PubChem BioAssay (Tox21).
Results filed as inconclusive are left out. Calls of active or inactive are those of the source. Calls come from the whole dose curve; as a rule, active = well fitted activation curve with a large enough effect in the repeat runs; inconclusive = weak or mixed curves; inactive = no such curve, though single readings can be large or run the other way.

These molecules were tested against Nuclear receptor subfamily 1 group I member 2 (Homo sapiens) (UniProt O75469) (assay: Human pregnane X receptor (PXR) small molecule agonists, qHTS assay (AID 1346982; note: nearly all actives have a fitted effect of over 35% in size)). Details: PXR-Luc HepG2, CYP3A4 luciferase reporter, 24 h; series mostly up to 92.4 µM; activation: at the top concentration.
Summary of the method: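 Cells: HepG2 stably carrying PXR-Luc. Medium held 5% charcoal-stripped FBS. Compounds in DMSO added after 5 hr plating, incubated 24 hr, then luminescence quantified with ONE-Glo.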
% is set by controls: 0 for no effect and ±100 for the full control effect; potency is the fitted concentration of half-maximal effect.

Chain of Nuclear receptor subfamily 1 group I member 2 (Homo sapiens) (O75469 whole entry, looked up): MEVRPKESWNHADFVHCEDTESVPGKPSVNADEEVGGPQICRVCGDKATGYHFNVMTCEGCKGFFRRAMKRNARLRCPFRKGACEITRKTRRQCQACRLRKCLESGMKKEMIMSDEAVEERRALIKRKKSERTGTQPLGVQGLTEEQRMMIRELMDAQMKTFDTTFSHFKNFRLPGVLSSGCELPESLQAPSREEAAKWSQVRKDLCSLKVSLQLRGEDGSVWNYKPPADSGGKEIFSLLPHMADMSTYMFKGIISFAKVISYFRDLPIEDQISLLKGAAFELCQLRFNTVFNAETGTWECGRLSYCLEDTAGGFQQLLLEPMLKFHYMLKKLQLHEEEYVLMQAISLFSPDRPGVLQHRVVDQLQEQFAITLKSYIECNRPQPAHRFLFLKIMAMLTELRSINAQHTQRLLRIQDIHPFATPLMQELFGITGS

| Compound | activation | Potency |
| --- | --- | --- |
| CN1CCN(CCC(=O)N2c3ccccc3Sc3ccc(C(F)(F)F)cc32)CC1 | -26.9% [at 42.5 µM] (inactive) |  |
| CCCCCCCCCCCC[N+](C)(C)CCCCCCCCCCCC | -35% (inactive) |  |
| CCCCCCCCCCCC(=O)NCCCN(C)C |  | 24.3 µM (active) |
| CN1CCC(Nc2ncc3ncnc(Nc4ccc(F)c(Cl)c4)c3n2)CC1 |  | 10.6 µM (active) |
| CC(C)(C)C(=O)OCOC(=O)C1N2C(=O)CC2S(=O)(=O)C1(C)C (stereo not drawn) | -3.45% [at 42.5 µM] (inactive) |  |
| CNCc1cc(F)ccc1Oc1ccc(Cl)c(Cl)c1 | 2.94% (inactive) |  |
| CCCCCOC(=O)CCCC | 1.95% (inactive) |  |
| COc1ccc(C(=O)/C(Br)=C\C(=O)O)cc1 |  | 21.7 µM (active) |
| O=c1c(-c2ccccc2)c1-c1ccccc1 |  | 11.9 µM (active) |
| COc1cc(-c2nc(NC(=O)c3cc4cc(C)cc(C)c4n3CC(=O)O)sc2CCC2CCCCC2)c(OC)cc1Cl |  | 28.1 µM (active) |
| O=S1(=O)CC(Cl)(Cl)C(Cl)(Cl)C1 |  | 0.545 µM (active) |
| O=C1c2ccccc2Cc2ccccc21 |  | 27.5 µM (active) |
| O=C(c1ccc(F)cc1)C1CCN(CCn2c(=O)[nH]c3ccccc3c2=O)CC1 | -9.58% [at 42.5 µM] (inactive) |  |
| C[C@H](CCC(=O)O)[C@H]1CC[C@H]2[C@@H]3CC[C@@H]4C[C@H](O)CC[C@]4(C)[C@H]3CC[C@]12C |  | 54.5 µM (active) |
| CCCCCCCCCCCCCCCC[N+](C)(C)CCN(Cc1ccc(OC)cc1)c1ncccn1 | -31.8% [at 42.5 µM] (inactive) |  |
| CC1=C(/C=C/C(C)=C/C=C/C(C)=C/C=O)C(C)(C)CCC1 |  | 15.3 µM (active) |
| CCC(N)(CO)CO | 4.4% (inactive) |  |
| O=c1[nH]sc2ccccc12 |  | 8.63 µM (active) |
